# Most compounds without a hit are left out; they make up all but 1.5% or so of the library.
# V-ATPase pHluor: regulators of yeast V-ATPase proton pumping, primary screen, pHLuorin cytosolic pH fluorescence; S. cerevisiae; response, % at 10 µM; actives 0.37% (n = 350,000); in the data active = response mostly above about 7.3%, no sharp cut-off; inactive = mostly below about 5.4%; also: actives read high
# CRFBP-R2 agonist: agonists of CRF-BP/CRF-R2 complex, primary screen, cell-based, HEK293, calcium dye fluorescence, uHTS | actives 0.46% (n = 350,000) | CRF-binding protein / CRF receptor 2 complex (human) | activation, % at 13.2 µM | AID 588473, 2011 | calcium dye fluorescence (FLIPR); percent of saturating CRF peptide response;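 active = activation of at least 50%, plus an integration ratio under a set limit after plate pattern correction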;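 also: plate controls were neutral control wells without compound for no effect and CRF at EC100 for full effect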
# CRFBP-R2 block: antagonists of CRF-BP/CRF-R2 complex, primary screen, cell-based, HEK293, calcium dye fluorescence, uHTS | CRF-induced calcium fluorescence | inhibition, % at 11.8 µM | actives 0.59% (n = 350,000) | AID 588475, 2011;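 active = inhibition of the ligand-induced calcium signal above about 50% at the single tested concentration, limit read from the data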
# NTR1 ag: agonists of human NTR1, primary screen, imaging, U2OS cells, beta-arrestin-GFP, high content; Neurotensin receptor type 1 (Homo sapiens), P30989; NTR1-U2OS beta-arrestin-GFP spot imaging, agonist mode; activation, % at 20 µM; actives 0.17% (n = 330,000);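 active = activation at or above 40% of the spot to cytoplasm intensity ratio, with at least 20 cells analyzed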;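 also: 0% = DMSO without peptide and 100% = 100 nM NTR1 peptide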
# Target sequence (P30989 whole entry, looked up): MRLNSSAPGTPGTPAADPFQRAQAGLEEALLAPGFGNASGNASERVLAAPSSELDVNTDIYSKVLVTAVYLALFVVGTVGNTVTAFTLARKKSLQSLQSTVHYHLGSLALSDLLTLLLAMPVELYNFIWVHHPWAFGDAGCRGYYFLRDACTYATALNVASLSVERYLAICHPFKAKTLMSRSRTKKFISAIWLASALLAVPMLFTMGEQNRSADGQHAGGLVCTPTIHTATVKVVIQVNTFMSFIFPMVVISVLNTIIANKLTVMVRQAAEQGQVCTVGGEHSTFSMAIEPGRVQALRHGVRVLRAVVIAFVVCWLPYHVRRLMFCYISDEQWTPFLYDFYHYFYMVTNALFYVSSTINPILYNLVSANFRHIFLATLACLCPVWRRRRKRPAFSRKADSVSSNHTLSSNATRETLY
# The depositor's hits bear a star; nt = no result shown; ! = not confirmed by another sample.
SMILES,V-ATPase pHluor,CRFBP-R2 agonist,CRFBP-R2 block,NTR1 ag
COC(CNc1ncnc2c1cnn2C)OC,-1.9,0.8,53.4*,-0.3
CC(O)C(NS(=O)(=O)c1ccc2ccccc2c1)C(=O)OCC(=O)Nc1ccccc1OC(F)F (stereo unspecified),-4.4,-2.2,-26.9,nt
NC(=O)C(=O)N/N=C/c1c2ccccc2cc2ccccc12,0.0,-1.3,-0.9,0.4
COc1ccc(C(=O)NNC(=S)NC(=O)C(C)(C)C)cc1,-0.4,127.1*,43.5,2.7
Cc1ccnc(NC(=O)c2cccc(S(=O)(=O)N3CCCC3)c2)c1,-4.2,-0.6,73.4*,0.1
CN(C(=O)COC(=O)c1cc(-c2ccc(Cl)s2)nc2ccccc12)C1CCS(=O)(=O)C1 (stereo unspecified),12.1*,6.3,-53.0,3.5
Cc1ccc2c(c1)C(c1ccccc1)N(C(=O)c1ccc(Br)cc1)CC(=O)N2 (stereo unspecified),-0.4,-0.7,-25.5,nt
O=C1Nc2ccccc2N(O)N1c1cc(-c2ccccc2Cl)no1,1.1,-0.1,-6.5,-0.9
CSc1nc2nc3c(cn2n1)C(=O)CC(c1ccccc1)C3 (stereo unspecified),-1.0,6.7,10.6,2.1
O=C(O)c1ccc(N2C(=O)CC(N3CCC(c4nc5ccccc5[nH]4)CC3)C2=O)cc1 (stereo unspecified),0.8,0.2,2.0,2.4
COc1cccc(C2CC(c3cccs3)=NN2C(=S)Nc2ccccc2)c1OC (stereo unspecified),-3.6,2.7,80.9*,-0.2
CCOC(=O)C1=C(CCc2ccccc2)NC(=O)NC1c1cccc([N+](=O)[O-])c1 (stereo unspecified),4.7,0.7,58.3*,4.6
CCCC(C(=O)NNC(=O)c1cc(C)oc1C)c1ccccc1 (stereo unspecified),-4.0,-2.3,-4.9,-0.6
CC(=O)NC(Cc1c[nH]c2ccccc12)C(=O)OCC(=O)N1CCN(S(=O)(=O)c2ccc(Cl)cc2)CC1 (stereo unspecified),-0.8,1.4,8.8,nt
O=C(c1ccccc1[N+](=O)[O-])N1CCc2ccccc2C1,0.6,-2.6,15.0,6.8
C#Cc1cccc(NC(=O)c2ccc3c(c2)C(=O)N(Cc2cccnc2)C3=O)c1,-2.2,-1.1,-1.4,7.6
COCCN1C(=O)/C(=C/c2ccc(N3CCCC3)cc2)SC1=S,-4.4,265.1*,-212.1,-3.7
O=C(c1ccc(COc2ccccc2Cl)o1)N1CCN(Cc2ccc3c(c2)OCO3)CC1,-1.0,1.3,59.5*!,2.4
CC(C)N1CCc2c(sc(NC(=O)Cc3ccccc3)c2C(N)=O)C1,-2.9,3.4,-49.2,-1.9
Cc1cccc(N2CCN(C(=O)C3CCN(c4ncnc5c4nc4n5CCCCC4)CC3)CC2)c1C,1.7,-0.9,-4.0,16.6
COc1ccc(C=C2C(=O)c3ccccc3C2=O)cc1O,9.1,-0.7,66.1*,2.1
CC(C)(C)C(=O)Nc1sc2c(c1C#N)CCN(Cc1ccccc1)C2,-0.9,162.5*,-145.7,0.0
O=C(/C=C/c1ccc(N2CCC(c3ccccc3)=N2)cc1)c1ccccc1,nt,311.4*,-284.3,-3.2
CCN(C(=O)COC(=O)/C(=C/c1ccccc1)NC(C)=O)c1c(N)n(Cc2ccccc2)c(=O)[nH]c1=O,0.0,2.8,-15.3,nt
N#Cc1ccc(CN(Nc2ccccc2)c2ccccc2)cc1,1.0,-2.4,55.7*,nt
SMILES,V-ATPase pHluor,CRFBP-R2 agonist,CRFBP-R2 block,NTR1 ag
COc1ccc2cc(-c3ccccc3)c(=O)oc2c1,-1.3,1.3,9.3,0.7
Oc1cccc(Nc2nc(-c3ccccc3Cl)nc3ccccc23)c1,-1.1,-0.5,2.1,7.9
O=C(NCCc1ccccc1)C(=O)Nc1ccc([N+](=O)[O-])cc1,-0.3,0.0,-16.4,-3.2
Cc1ccc2c(c1)C1CN(C)CCC1N2S(=O)(=O)c1ccccc1F (stereo unspecified),-2.2,-1.5,-3.9,-2.5
COc1cc(-c2ccc3cc(OC)c(OC)c(OC)c3c2)cc(OC)c1OC,-3.4,0.6,58.2*,nt
CCN(C(=O)CN1C(=O)COc2ccc(S(=O)(=O)N3CCCCCC3)cc21)c1cccc(C)c1,-1.5,55.5*,-48.3,1.2
c1ccc(-c2cnn3c(-c4ccccc4)c(-c4ccccc4)nc3n2)cc1,-6.8,219.5*,-202.3,nt
O=C(COc1ccccc1C(=O)c1cnn(-c2ccccc2)c1)Nc1ccc2ccccc2c1,2.8,14.7,141.0*,5.6
O=C(CSc1nc2ccccc2n1CC(=O)N1CCOCC1)N1CCCC1,2.1,-0.5,26.9,0.3
O=C(NC(Nc1nc2ccc([N+](=O)[O-])cc2s1)(C(F)(F)F)C(F)(F)F)c1cccnc1,2.8,57.2*,59.9*,0.3
COc1ccc(S(=O)(=O)N(C)CC(=O)NC2CCCCC2)cc1OC,3.1,-0.3,51.4*,3.3
Nc1c(C(=O)c2ccc(Cl)cc2)sc2nsc(SCCN3CCOCC3)c12,0.7,91.6*,-73.4,0.3
c1ccc(CN2CCN(c3ncnc4c3[nH]c3ccccc34)CC2)cc1,3.7,-1.5,-18.1,20.4
Cc1ccc(Cn2c(SCC(=O)NCC3CCCO3)nc3ccsc3c2=O)cc1 (stereo unspecified),4.4,2.3,54.1*,-0.8
COC(=O)C(OC(=O)c1ccccc1)C(C)Br (stereo unspecified),-3.1,-2.9,63.0*,0.4
Cc1cccc(CN2C(=O)/C(=C\c3ccc(C(=O)NCCN4CCOCC4)cc3)Sc3ccccc32)c1,-3.5,2.9,-15.6,18.1
O=C(Nc1scc(-c2ccc(Br)cc2)c1C(=O)O)c1ccccc1F,-2.4,-0.2,56.4*,0.3
Cc1cc(NC(=O)CCCSc2nc(-c3ccco3)cc(C(F)(F)F)n2)no1,-2.2,1.3,-8.5,0.7
Cc1ccc(NC(=O)COC(=O)CN2C(=O)NC3(CCCC3)C2=O)cc1Cl,2.3,0.5,3.1,0.8
COc1ccc(N(C(=O)CCl)C(C(=O)NC2CCCCC2)c2cccnc2)cc1 (stereo unspecified),15.1*,1.6,9.2,5.0
O=C(O)CSc1c(-c2ccccc2)[nH]c2ccccc12,17.1*,-1.0,6.8,-1.3
CN(C)c1ccc(C(=O)OCC(=O)Nc2ccc(S(N)(=O)=O)cc2)cc1,1.1,7.7,54.5*,0.6
COc1cc(/C=C2\SC(=S)N(NS(=O)(=O)c3ccc(C)cc3)C2=O)cc(OC)c1OC,5.7,0.7,55.4*,1.3
